According to publication PMC4336329 (PLoS ONE, 2015):
Out of some 310,000 compounds screened, about 14,000 (4.5%) showed an effect of 50% or more. The effect is printed as a negative number. The sample as a whole holds a higher share of strong results than the screen did.

Biological target: human ether-à-go-go-related gene (hERG) potassium channel (human, UniProt Q12809)
Assay: primary screen, population patch clamp on CHO cells stably expressing hERG; higher = less effect of the substance
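Further: peak tail current of the secondary pulse compared with the same well before compound.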

human ether-à-go-go-related gene (hERG) potassium channel, sequence (Q12809 whole entry, looked up): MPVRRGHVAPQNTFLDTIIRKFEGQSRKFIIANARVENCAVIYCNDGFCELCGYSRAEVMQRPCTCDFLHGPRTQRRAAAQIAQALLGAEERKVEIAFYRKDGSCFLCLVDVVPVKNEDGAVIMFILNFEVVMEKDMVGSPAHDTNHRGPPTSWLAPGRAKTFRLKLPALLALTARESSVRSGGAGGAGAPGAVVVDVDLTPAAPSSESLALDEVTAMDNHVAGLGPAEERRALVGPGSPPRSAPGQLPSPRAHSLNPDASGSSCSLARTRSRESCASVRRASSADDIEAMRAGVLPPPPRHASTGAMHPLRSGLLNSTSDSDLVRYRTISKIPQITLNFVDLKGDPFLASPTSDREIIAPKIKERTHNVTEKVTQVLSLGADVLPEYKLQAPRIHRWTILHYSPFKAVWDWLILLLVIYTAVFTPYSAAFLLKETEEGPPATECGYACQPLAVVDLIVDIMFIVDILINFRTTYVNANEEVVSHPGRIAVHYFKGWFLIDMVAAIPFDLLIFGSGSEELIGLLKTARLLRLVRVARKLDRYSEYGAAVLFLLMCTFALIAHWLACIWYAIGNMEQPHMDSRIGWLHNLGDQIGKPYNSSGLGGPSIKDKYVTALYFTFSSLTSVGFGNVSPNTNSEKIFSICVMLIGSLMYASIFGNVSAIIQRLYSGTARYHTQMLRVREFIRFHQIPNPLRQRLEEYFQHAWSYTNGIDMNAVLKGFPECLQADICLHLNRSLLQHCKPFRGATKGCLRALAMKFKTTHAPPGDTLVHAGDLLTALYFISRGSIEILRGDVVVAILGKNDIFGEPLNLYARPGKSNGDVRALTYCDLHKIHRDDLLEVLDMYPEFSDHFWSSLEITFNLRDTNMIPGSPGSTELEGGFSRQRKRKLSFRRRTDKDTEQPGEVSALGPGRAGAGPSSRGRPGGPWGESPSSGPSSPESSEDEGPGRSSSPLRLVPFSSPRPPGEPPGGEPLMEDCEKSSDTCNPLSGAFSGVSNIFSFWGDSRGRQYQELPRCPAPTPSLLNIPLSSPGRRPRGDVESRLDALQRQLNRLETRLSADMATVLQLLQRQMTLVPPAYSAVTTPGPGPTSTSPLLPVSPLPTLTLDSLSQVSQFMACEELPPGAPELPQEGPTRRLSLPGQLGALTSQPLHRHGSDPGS

SMILES	hERG current change (%, negative = inhibition) at 10uM [%]
Cl.O=[N+]([O-])c1ccc(CN2CCN(c3ccc4ccccc4n3)CC2)cc1	-12.1
CCCn1c(N2CCN(C(=O)Nc3ccccc3)CC2)nc2ccccc21	-35.9
CCOC(=O)/C(C)=N/NC(=O)c1cccc([N+](=O)[O-])c1	7.04
OCC1(Cc2cccc(F)c2)CCN(Cc2cccc3nccnc23)CC1	-59.8
COc1ccccc1C(=O)N/N=C(\C)c1ccc(NC(=O)C2CC2)cc1	-3.62
COc1cccc2sc(N(CCCN(C)C)C(=O)CCS(=O)(=O)c3ccccc3)nc12	-62.7
CCOC(=O)c1ccc(NC(=O)COc2ccccc2CNC2CCCC2)cc1.Cl	-78.1
Cc1ccc(C(c2nnnn2Cc2cccs2)N2CCN(Cc3ccc4c(c3)OCO4)CC2)cc1 (centres unmarked)	-75.3
Cc1nc(N2CCN(c3ccccn3)CC2)c2c(C)c(C(=O)Nc3ccc(F)cc3Cl)sc2n1	-41.6
Cc1csc(NC(=O)CSc2nc(=O)n(CCN(C)C)c3c2CCCC3)n1	-55.9
O=[N+]([O-])c1ccc(NCCCNS(=O)(=O)c2ccccc2)c(Cl)c1	-14.3
CCOc1ccc(S(=O)(=O)NCCC(=O)OCC(=O)Nc2cc(C)on2)cc1	-44.1
CC1(C)CC(O)C(C)(C)N1O (centres unmarked)	3.9
CN(C(=O)CS(=O)(=O)c1cn(CC(=O)N2CCOCC2)c2ccccc12)c1ccccc1	0.304
Cc1ccnc(NC(=O)c2ccc(S(=O)(=O)N3CCCCC3)cc2)c1	-17.9
CC1CCC(C(C)C)C(OC(=O)Cn2c(COc3ccccc3)[n+](C)c3ccccc32)C1.[Cl-] (centres unmarked)	-80.4
CC1=CC(C)(C)Nc2ccc(C)cc21	-58.1
COc1cc(C=O)ccc1OS(=O)(=O)c1ccccc1[N+](=O)[O-]	4.1
COc1ccc(NCC(=O)N/N=C/c2cc([N+](=O)[O-])ccc2N2CCCC2)cc1	-7.82
CN(C)C1(CNC(=O)c2ccc(Cl)c(S(=O)(=O)NCc3ccco3)c2)CCCCC1	-37.3
O=C(c1cnc2sccn2c1=O)N1CCN(c2ccccc2Cl)CC1	-2.33
Cc1cccn2c(=O)c(/C=C(\C#N)C(=O)NCc3ccccc3)c(N3CCC(C(N)=O)CC3)nc12	-29.1
CC(=O)Nc1nc(C)c(Oc2ccc(C)cc2)c(=O)[nH]1	-1.03
O=Cc1cn(CCC(=O)O)nc1-c1cccc2ccccc12	13.5
Cc1cc(C)nc(SCc2ccc([N+](=O)[O-])cc2)n1	-17
CCN(CC)CCCCCCCCOC(=O)c1cc(OC)c(OC)c(OC)c1.Cl	-50.1
Cc1ccc(C)c(-n2cc(CNCCCn3cccn3)c(-c3ccccc3)n2)c1	-64.9

SMILES	hERG current change (%, negative = inhibition) at 10uM [%]
CC(=O)N/C(=C/c1ccccc1)C(=O)N1CCCCC1	10.3
CCN(C(=O)Cn1c(=O)oc2ccccc21)c1cccc(C)c1	6.38
O=C(Nc1ccccc1)/C(=C\c1ccc(F)cc1)NC(=O)c1ccco1	3.87
Cc1oc(-c2cccs2)nc1CN1CCN(CCC(C)C)C(CCO)C1 (centres unmarked)	-27.6
COc1cc(-c2nnc(SCC3(c4ccc(Br)cc4)OCCO3)o2)cc(OC)c1OC	-9.92
CC(C)(C)CN1CCC(n2nccc2NC(=O)c2ccccc2Cl)CC1	-20.3
O=C(NCCc1ccco1)c1nn(Cc2ccccc2)c(=O)c2ccccc12	10.3
Cc1ccc(OCCSc2nnc(NC(=O)c3ccco3)s2)cc1	-1.66
Cc1nc2ccccc2n1CC(O)COc1ccc(Br)cc1 (centres unmarked)	-49.9
CCOc1ccccc1CNCC1CCCO1.Cl (centres unmarked)	11.5
Cc1nnc2c(N3CCN(C(=O)c4ccco4)CC3)nc3ccccc3n12	-33.1
CC(CSc1nnnn1-c1ccccc1)Cn1c(N2CCN(C)CC2)nc2c1c(=O)[nH]c(=O)n2C (centres unmarked)	-43.6
O=C(/C=C/c1ccccc1)NCCN1CCOCC1	20.6
COc1ccc(NC(=O)CN2CCCN(S(=O)(=O)c3ccc(F)cc3)CC2)c(OC)c1	-54.6
Cc1ccc(C2CC(=O)Nc3c2ccc2ccccc32)cc1[N+](=O)[O-] (centres unmarked)	6.65
O=C(Nc1nnc(-c2ccco2)s1)C1CC1	-10.2
Cl.OC(COCC1COc2ccccc2O1)CN1CCCCC1 (centres unmarked)	-43.6
COc1ccc(N(CC(=O)NCc2ccccc2OC)S(=O)(=O)c2ccccc2[N+](=O)[O-])c(OC)c1	3.17
Cc1ccc(NC(=O)C2CCCN(S(=O)(=O)c3ccc4[nH]c(=O)ccc4c3)C2)c(C)c1 (centres unmarked)	3.65
Cc1csc(NC(=O)c2ccc(COc3ccccc3)o2)n1	-17.7
CC1CCCCC1NC(=O)COn1nnc2ccc(Cl)cc21 (centres unmarked)	-14.3
COC(=O)c1cc(S(=O)(=O)NCC2CCN(Cc3cc(C)ccc3C)CC2)c[nH]1	-11
CC1CC(C)CN(CCCNC(=O)Cc2c(C(=O)O)n(C)c3ccccc23)C1 (centres unmarked)	-15.9
CCOC(=O)N1CCN(CC(O)COc2c(OC)cccc2OC)CC1.Cl (centres unmarked)	2.85
CCN(CC)c1ccc(CNc2ccc3c(c2)ncn3C(C)(C)C)cc1	1.91
Fc1ccc(Nc2nnns2)cc1	18.2
